Measurements published in PubChem BioAssay (Tox21).
Unmarked numbers belong to inactive results. Inconclusive results are not listed. Where a call stands in place of a potency, no number is given. Active and inactive are the calls of the source. Unless noted, calls come from the whole dose curve; as a rule, active = well fitted curve in the direction sought with a large enough effect in the repeat runs; inconclusive = weak or mixed curves; inactive = no such curve, though single readings can be large; an effect the other way counts as inactive or inconclusive.

What was measured:
[1] = qHTS assay to identify small molecule agonists of H2AX (AID 1224845; active = well fitted activation curve with a large enough effect in the signal ratio in the repeat runs, not every such curve was filed as active; the % refers to the signal ratio)
Outline: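 Wild-type CHO-K1 cells, plated overnight, exposed 3hr at 37C to 15 concentrations (0.76% DMSO final). Lysed, then HTRF anti-pH2AX (S139) cryptate and anti-H2AX-d2 antibodies, 24 hr room temperature; 665/620 nm emission read.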

[2] = qHTS assay to identify small molecule antagonists of the estrogen related receptor (ERR) signaling pathway from Tox21 library (AID 1224848); note: nearly all actives have a fitted effect of over 50% in size; note: potency is the fitted concentration of half-maximal effect
Outline: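 Quantitative high-throughput format: ERR reporter cells (2,000/well) pre-incubated 6 h, treated 18 h at 37 C with compounds in DMSO alongside positive and negative controls, then read by ONE-Glo luminescence.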

[3] = qHTS assay to identify small molecule agonists of the estrogen related receptor (ERR) signaling pathway from Tox21 library (AID 1224849; calls by dose curve; note: nearly all actives have a fitted effect of over 15% in size); details: ERR reporter cell line, ONE-Glo luciferase, 18 h; at 92.4 µM (top of the series) unless noted
Outline: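 Reporter cells (ERR, NTP source) treated with Tox21 10K compounds 18 h, 37 C. Readout: ONE-Glo luminescence, 30 min RT.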

[4] = qHTS RealTime-Glo MT Cell Viability Assay in HepG2 cells - 24 hour (AID 1224867); note: nearly all actives have a fitted effect of over 50% in size; note: potency is the fitted concentration of half-maximal effect
Outline: (§1)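 Cells + NanoLuc/prosubstrate dispensed (600 cells/well) → 5 h at 37 C/5% CO2 → compounds in DMSO transferred → 40 h incubation at 37 C, luminescence read at 0, 8, 16, 24, 32, 40 h.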

[5] = A CellTox Green Cytotoxicity Assay to monitor cytotoxicity in HEK293 cells - 0 hour (AID 1224869); note: nearly all actives have a fitted effect of over 50% in size
Outline: (§2)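 Homogeneous no-lysis format: HEK293 cell suspension mixed with CellTox Green reagent, seeded, incubated 5 h at 37 C/5% CO2, then dosed by pintool with compound in DMSO.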

[6] = qHTS RealTime-Glo MT Cell Viability Assay in HepG2 cells - 40 hour (AID 1224870); note: nearly all actives have a fitted effect of over 50% in size; note: potency is the fitted concentration of half-maximal effect
Outline: (§3)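 HepG2 cells (600/well) mixed with RealTime-Glo MT reagent, settled 5 h at 37 C/5% CO2 before compound addition. Nonlytic NanoLuc luminescence from viable-cell prosubstrate reduction read repeatedly during 40 h treatment at 37 C.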

[7] = A CellTox Green Cytotoxicity Assay to monitor cytotoxicity in HEK293 cells - 40 hour (AID 1224871); note: nearly all actives have a fitted effect of over 45% in size; note: potency is the fitted concentration of half-maximal effect
Outline: as §2

[8] = qHTS RealTime-Glo MT Cell Viability Assay in HepG2 cells - 8 hour (AID 1224873); note: nearly all actives have a fitted effect of over 55% in size; note: potency is the fitted concentration of half-maximal effect
Outline: as §3

[9] = A CellTox Green Cytotoxicity Assay to monitor cytotoxicity in HEK293 cells - 24 hour (AID 1224875); note: nearly all actives have a fitted effect of over 45% in size; note: potency is the fitted concentration of half-maximal effect
Outline: as §2

[10] = A CellTox Green Cytotoxicity Assay to monitor cytotoxicity in HepG2 cells - 16 hour (AID 1224876); note: nearly all actives have a fitted effect of over 45% in size
Outline: (§4)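 Fluorescent DNA-binding dye, 600 HepG2 cells/well, 5 h preincubation then compound in DMSO; same plates read at 0–40 h, 37 C.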

[11] = qHTS RealTime-Glo MT Cell Viability Assay in HepG2 cells - 32 hour (AID 1224877); note: nearly all actives have a fitted effect of over 55% in size; note: potency is the fitted concentration of half-maximal effect
Outline: as §1

[12] = A CellTox Green Cytotoxicity Assay to monitor cytotoxicity in HepG2 cells - 24 hour (AID 1224878); note: nearly all actives have a fitted effect of over 45% in size; note: potency is the fitted concentration of half-maximal effect
Outline: as §4

[13] = A CellTox Green Cytotoxicity Assay to monitor cytotoxicity in HepG2 cells - 40 hour (AID 1224879); note: nearly all actives have a fitted effect of over 40% in size; note: potency is the fitted concentration of half-maximal effect
Outline: as §4

[14] = qHTS RealTime-Glo MT Cell Viability Assay in HEK293 cells - 0 hour (AID 1224880)
Outline: (§5)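 Measured as luminescence from the same continuously cultured HEK293 wells at successive time points (0, 8, 16, 24, 32, 40 h) after compound addition. Reagent present from seeding; dosing at 5 h; incubation 37 C.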

[15] = qHTS RealTime-Glo MT Cell Viability Assay in HEK293 cells - 32 hour (AID 1224868); note: nearly all actives have a fitted effect of over 50% in size; note: potency is the fitted concentration of half-maximal effect
Outline: (§6)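 Tox21 10K qHTS, HEK293, 600 cells/well, RealTime-Glo reagent co-dispensed with cells; 5 h preincubation, compound by pintool, 37 C, luminescence at 0–40 h.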

[16] = qHTS RealTime-Glo MT Cell Viability Assay in HEK293 cells - 16 hour (AID 1224872)
Outline: as §6

[17] = qHTS RealTime-Glo MT Cell Viability Assay in HEK293 cells - 40 hour (AID 1224874); details: RealTime-Glo luminescence; max response: active compounds read low; note: nearly all actives have a fitted effect of over 50% in size; note: potency is the fitted concentration of half-maximal effect
Outline: as §5

[18] = qHTS assay to identify small molecule agonists of H2AX - cell viability counter screen (AID 1224847; calls by dose curve; note: nearly all actives have a fitted effect of over 30% in size; note: potency is the fitted concentration of half-maximal effect)
Outline: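 For this counter screen, overnight-attached CHO-K1 cells received test compounds (15 concentrations, 0.76% DMSO final); 3 hr later at 37C, CellTiter-Glo reagent was added and luminescence recorded after 30 min at room temperature.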

[19] = qHTS assay to identify small molecule agonists of the hypoxia (HIF-1) signaling pathway (AID 1224846; active = well fitted activation curve with a large enough effect in the signal ratio in the repeat runs, not every such curve was filed as active; the % refers to the signal ratio)
Outline: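 In ME-180 cells bearing an HRE-bla construct, 17 h treatment with DMSO-dissolved compounds at 37C was followed by CCF4-AM loading to quantify reporter induction.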

Row | Compound | Potency [1] | Potency [2] | activity change, positive = activation [3] | Potency [4] | Potency [5] | Potency [6] | Potency [7] | Potency [8] | Potency [9] | Potency [10] | Potency [11] | Potency [12] | Potency [13] | Potency [14] | Potency [15] | Potency [16] | max response [17] | Potency [18] | Potency [19] | Potency [17]
1 | CC(C)C[C@H]1C(=O)N2CCC[C@H]2[C@]2(O)O[C@](NC(=O)[C@@H]3C=C4c5cccc6[nH]c(Br)c(c56)C[C@H]4N(C)C3)(C(C)C)C(=O)N12 | inactive | 14.6 µM (active) | -64.1% [at 42.5 µM] | 13.2 µM (active) | inactive | 14.8 µM (active) | inactive | 13.2 µM (active) | inactive | inactive | 13.2 µM (active) | inactive | inactive | inactive |  |  |  |  |  | 
2 | CCCn1cnc2c1c(=O)n(CCCCC(C)=O)c(=O)n2C | inactive | inactive | 0.154% [at 42.5 µM] | inactive | inactive | inactive |  | inactive | inactive | inactive | inactive | inactive | inactive | inactive | inactive | inactive | -0.107% |  |  | 
3 | CN(C)CCN(Cc1ccccc1)c1ccccn1 | inactive |  |  | inactive | inactive | inactive | inactive | inactive | inactive | inactive |  | inactive | inactive | inactive | inactive | inactive | -27.7% | inactive |  | 
4 | CN1CCC(=C2c3ccccc3Sc3ccccc32)CC1 | inactive | inactive | 1.79% [at 42.5 µM] | inactive | inactive | inactive |  | inactive | inactive |  |  | 23.9 µM (active) | 23.9 µM (active) |  |  | inactive |  |  |  | 
5 | Cc1cc(N)c2cc(NC(=O)Nc3ccc4nc(C)cc(N)c4c3)ccc2n1 |  |  |  | inactive |  | inactive | inactive | inactive | inactive | inactive | inactive | inactive | inactive | inactive | inactive | inactive | -16.5% |  |  | 
6 | O=C(O)C1(C(=O)O)CCC1.[NH2-].[NH2-].[Pt+2] | inactive |  |  | inactive | inactive | inactive | inactive | inactive | inactive | inactive | inactive |  | inactive | inactive | inactive | inactive | -1.65% | inactive |  | 
7 | c1ccc(-c2ccccn2)nc1 |  |  | -20.5% |  | inactive | inactive | inactive | inactive | inactive | inactive | inactive |  | inactive | inactive | inactive | inactive | -0.479% | inactive |  | 
8 | CCN(CC)CCOC(=O)C(c1ccccc1)C1CCCCC1 (configuration not stated) |  |  |  |  |  | inactive | 21.3 µM (active) |  | 23.9 µM (active) |  |  | 23.9 µM (active) | 21.3 µM (active) | inactive |  |  |  | 49.2 µM (active) | inactive | 
9 | CC(C)Nc1ccc(NC(C)C)c2c1C(=O)c1ccccc1C2=O |  |  |  | inactive | inactive | inactive | 25.5 µM (active) | inactive | 25.5 µM (active) | inactive |  |  | 8.07 µM (active) | inactive | inactive | inactive | -6.09% | 26.3 µM (active) | inactive | 
10 | CCNc1cc(O)ccc1C |  | inactive | -8.23% | inactive |  | inactive | 34.3 µM (active) | inactive | 38.5 µM (active) | inactive |  | inactive | inactive | inactive | inactive | inactive | 7.99% | inactive |  | 
11 | CNCCCN1c2ccccc2CCc2ccccc21 | inactive |  |  |  | inactive |  |  | inactive | inactive |  |  | 26.8 µM (active) | 26.8 µM (active) | inactive |  |  |  | inactive |  | 
12 | CN(C)CCCN1c2ccccc2Sc2ccccc21 |  | inactive | 7.95% [at 42.5 µM] |  | inactive | inactive | inactive | inactive | inactive |  | inactive |  | 23.9 µM (active) |  |  | inactive | -25.3% |  |  | 
13 | CO[C@@H]1[C@H](OC(=O)/C=C/C=C/C=C/C=C/C(=O)O)CC[C@]2(CO2)[C@H]1[C@@]1(C)O[C@@H]1CC=C(C)C | inactive | inactive | -16% | inactive | inactive | inactive | inactive | inactive | inactive | inactive | inactive |  | inactive | inactive |  |  | 18.9% | inactive |  | 
14 | COc1ccc(S(=O)(=O)N2C(=O)[C@@](c3ccccc3OC)(N3C[C@H](O)C[C@H]3C(=O)N(C)C)c3cc(Cl)ccc32)c(OC)c1 |  |  |  |  | inactive |  | inactive |  | inactive | inactive |  | inactive | inactive | inactive | 49 µM (active) |  |  |  | inactive | 49 µM (active)
15 | C#C[C@]1(O)CC[C@H]2[C@@H]3CCc4cc(OC5CCCC5)ccc4[C@H]3CC[C@@]21C | inactive |  |  |  | inactive | inactive |  |  | inactive |  |  |  |  | inactive |  |  |  | 49.2 µM (active) |  | 23.9 µM (active)
16 | CCn1cc(C(=O)O)c(=O)c2cnc(N3CCNCC3)nc21 | inactive | inactive | 2.22% [at 42.5 µM] | inactive | inactive | inactive |  | inactive | inactive | inactive | inactive | inactive | inactive | inactive | inactive | inactive | 6.48% |  |  | 
